Inconclusive results are not listed. Active and inactive are the calls of the source. The calls were made as follows: active = hit-call score of the fitted dose curve at least 0.9, where 1 is the maximum; inconclusive = response in the unintended direction; inactive = score below 0.9.

This test is described as follows: ATG_XTT_Cytotoxicity: Cytotoxicity Assessment in the Attagene TRANS-FACTORIAL HepG2 Assay (AID 2283584).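 As to AC50: cells exposed to compound for 24 h before reading; active means loss of viability signal versus DMSO baseline.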 In outline: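 Cells: human HepG2, transiently transfected with MRTU reporter constructs. Exposure 24 h. Readout: XTT, cell number. Baseline/neg ctrl DMSO; loss-of-signal scored.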
For the compound `O=C1c2ccccc2C(=O)C1c1nc2ccccc2c(Br)c1O`, the compound was called inactive.

Turning to `O=P(O)(O)Oc1ccccc1`, the compound was classed as inactive. On the same count and under the same terms, to `CCCC(C)CCC(C)=O` (stereo not given) belongs “inactive”. The same measure, in the same setting: to `CC/C=C\CCOC(=O)CCCCC` belongs “inactive”; to `NCCCN1CCN(CCCN)CC1`, “inactive”.

As to `Cc1cc(O)c(Cl)c(C)c1Cl`, the result was inactive. The same measure, in the same setting: to `COc1ccc(C(Cl)=C(c2ccc(OC)cc2)c2ccc(OC)cc2)cc1` belongs “inactive”. Still for that read-out and setting: the value for `c1ccc(CCCc2ccncc2)cc1` was “inactive”. Same read-out and setting: the value for `CCOc1nc(F)cc2nc(S(=O)(=O)Nc3c(Cl)cccc3C(=O)OC)nn12` was “inactive”. In the case of `CCC(C)(C)C1CCCCC1OC(C)=O` (stereo not given), the outcome was inactive. Still for that read-out and setting: the value for `CCCCCCCCc1ccc(Nc2ccc(CCCCCCCC)cc2)cc1` was “inactive”; that for `CCCCC(CC)COC(=O)c1ccccc1O` (stereo not given) was “inactive”; that for `CC(C)C(=O)C(C)C` was “inactive”. The same measure, in the same setting: the value for `CCCCCCCCCCCSCC(=O)O` was “inactive”; that for `C/C=C\C/C=C/CCCCCCCCOC(C)=O` was “inactive”; that for `NNC(=O)c1cccc(C(=O)NN)c1` was “inactive”. Turning to `CC(=O)Nc1nnc(S(N)(=O)=O)s1`, the outcome was inactive.

For `Nc1ccc(N)c(Cl)c1`, the compound was called inactive. Still for that read-out and setting: the value for `COc1c2ccoc2cc2oc(=O)ccc12` was “inactive”.

Turning to `O=C1CCCCCN1SSN1CCCCCC1=O`, the call was inactive. Still for that read-out and setting: the value for `CC1(C)S[C@@H]2[C@H](NC(=O)COc3ccccc3)C(=O)N2[C@H]1C(=O)O` was “inactive”; that for `CCO[Si](CCCN=C=O)(OCC)OCC` was “inactive”. The same measure, in the same setting: to `CC(=O)CC(N)=O` belongs “inactive”; to `C[Si](C)O[Si](C)(C)O[Si](C)(C)O[Si](C)C`, “inactive”. Regarding `CCOC(=O)N1CCC(=C2c3ccc(Cl)cc3CCc3cccnc32)CC1`, the AC50 was 47.5 µM (active). Take `CC(C)(C)C1CCCCC1=O` (stereo not given): the result was inactive. Still for that read-out and setting: to `CCCCCCOc1cc(C)c(O)c(C)c1C` belongs “inactive”. On the same count and under the same terms, to `O=C1CCC(=O)N1Cl` belongs “inactive”; to `Nc1ncn([C@@H]2O[C@H](CO)[C@@H](O)[C@H]2O)c(=O)n1`, “inactive”. Consider `CC(C)=CC1CC(C)CCO1` (stereo not given), for which the outcome was inactive.

On to `O=S(=O)(O)c1cc(S(=O)(=O)O)c2ccc3c(S(=O)(=O)O)cc(S(=O)(=O)O)c4ccc1c2c43`, for which the compound was classed as inactive. The same measure, in the same setting: the value for `O=S(=O)(O)CC(O)CCl` (stereo not given) was “inactive”; that for `CCCCCC/C=C/C=O` was “inactive”.

Turning to `CC(=O)c1ccc[nH]1`, the compound was called inactive. The same measure, in the same setting: to `COc1ccc(NC(C)=O)cc1N` belongs “inactive”; to `Cn1c(=O)[nH]c2ncn(C)c2c1=O`, “inactive”. The same measure, in the same setting: to `Nc1ccc2cc3ccccc3cc2c1` belongs “inactive”.

As for `N#[N+]c1ccc2c(S(=O)(=O)[O-])cccc2c1O`, the compound was classed as inactive.

With `CC(C)(C)C(=O)C=Cc1ccc(Cl)cc1`, the outcome was inactive. Consider `CCC(=O)Oc1ccc(/C(CC)=C(\CC)c2ccc(OC(=O)CC)cc2)cc1`, for which the compound was called inactive.

For orientation: AC50 means the midpoint of the concentration-response curve, whichever way the signal moves.

Source of the values: PubChem BioAssay (EPA / NIEHS).
